The source of these data is the supplement of paper PMC13380429.

Test [1] deals with Vero E6 infected with SARS-CoV-2. The test can be described thus: morphology score (similarity to uninfected cells); higher = more like uninfected cells. To be noted: 24 h.
For test [2] the test system is unchanged. The test can be described thus: SARS-CoV-2 infection rate relative to infected DMSO; higher = more infection, active = 60 or less. Particulars: 24 h.

Each structure is given as a SMILES string.

With `O=C(O)CCNC(=O)c1ccccc1` [betamipron] (10 µM), the morphology score in test [1] is 0.00831. Besides, in test [2], the SARS-CoV-2 infection rate was 118% (inactive).

For `O=C(O)c1ccc(O)c2ncccc12` (10 µM), the morphology score in test [1] came out at 0.022. In addition, in test [2], the SARS-CoV-2 infection rate was 102% (inactive).

Regarding `CC(C)(O)C(=O)Nc1ccc([N+](=O)[O-])c(C(F)(F)F)c1` [2-hydroxyflutamide] (10 µM), in test [1], the morphology score worked out at 0.0933. Besides, in test [2], the SARS-CoV-2 infection rate is 108% (inactive).

Consider `O=C(O)CNC(=O)c1ccccc1I` [2-iodohippuric-acid] (10 µM), for which the morphology score in test [1] was -0.111. In addition, the SARS-CoV-2 infection rate in test [2] was 110% (inactive).

`CCc1nc(-c2cccc(C)c2)c(-c2ccnc(NC(=O)c3ccccc3)c2)s1` (10 µM) returned a morphology score in test [1] of 0.171. Further, in test [2], the SARS-CoV-2 infection rate was 104% (inactive).

Molecule `Nc1nc2c(ncn2[C@@H]2O[C@H](CO)[C@@H](O)[C@H]2O)c(=O)[nH]1` [guanosine] (10 µM) yielded a morphology score in test [1] of 0.0982. The SARS-CoV-2 infection rate in test [2] is 106% (inactive).

Molecule `Cn1nc(-c2cccc(F)c2)n(C)c1=S` [suritozole] (10 µM) gave a morphology score in test [1] of 0.141. Moreover, the SARS-CoV-2 infection rate in test [2] is 101% (inactive).

On to `Cc1ncc(COP(=O)([O-])[O-])c(CN(CCN(CC(=O)O)Cc2c(COP(=O)([O-])O)cnc(C)c2O)CC(=O)O)c1O.[Mn].[Na+].[Na+].[Na+]` [Mangafodipir (trisodium)] (10 µM), for which the morphology score in test [1] was -0.000637. The SARS-CoV-2 infection rate in test [2] is 120% (inactive).

For the molecule `Cc1coc2c1C(=O)C(=O)c1c-2ccc2c(C)cccc12` [tanshinone-I] (10 µM), the morphology score in test [1] is -0.0142. In addition, the SARS-CoV-2 infection rate in test [2] is 106% (inactive).

Turning to `OB1OCc2cc(F)ccc21` [tavaborole] (10 µM), in test [1], the morphology score is 0.00492. Also, the SARS-CoV-2 infection rate in test [2] was 108% (inactive).

In turn, `C[N+]1(C)[C@@H]2CC[C@H]1C[C@@H](OC(=O)C(O)c1ccccc1)C2` (some centres not stated) [homatropine-methylbromide] (10 µM) registered a morphology score in test [1] of -0.0363. Moreover, the SARS-CoV-2 infection rate in test [2] is 104% (inactive).

Turning to `O=C(CBr)N1CC([N+](=O)[O-])([N+](=O)[O-])C1` (10 µM), in test [1], the morphology score amounted to 0.0284. Moreover, in test [2], the SARS-CoV-2 infection rate was 116% (inactive).

In test [1], `CC(=O)O[C@H]1Cc2ccccc2N(C(N)=O)c2ccccc21` [eslicarbazepine-acetate] (10 µM) had a morphology score of 0.137. Moreover, the SARS-CoV-2 infection rate in test [2] was 106% (inactive).

With `N=C(C[C@@H](O)COc1ccccc1-c1ccccc1)N1CCCCC1` (10 µM), the morphology score in test [1] came to 0.0845. Further, the SARS-CoV-2 infection rate in test [2] was 104% (inactive).

Turning to `OCCC#Cc1nc(-c2ccc(F)cc2)c(-c2ccncc2)n1CCCc1ccccc1` (10 µM), the morphology score in test [1] amounted to 0.0292. In test [2], the SARS-CoV-2 infection rate was 101% (inactive).

In turn, `CCN[C@H]1C[C@H](C)S(=O)(=O)c2sc(S(N)(=O)=O)cc21` [dorzolamide] (10 µM) came in with a morphology score in test [1] of 0.0923. In addition, the SARS-CoV-2 infection rate in test [2] is 100% (inactive).

As to `O=C1c2c(O)cccc2Cc2cccc(O)c21` [anthralin] (10 µM), the morphology score in test [1] is -0.0665. Further, the SARS-CoV-2 infection rate in test [2] was 94% (inactive).

In test [1], `CN1C(=O)N(c2cc(Cl)cc(Cl)c2)C(=O)[C@]12CN(Cc1cc(C(=O)O)cs1)C[C@H]2c1ccc(C#N)cc1` (10 µM) had a morphology score of 0.281. Further, the SARS-CoV-2 infection rate in test [2] was 92.5% (inactive).

Molecule `NC(=O)c1cn(Cc2c(F)cccc2F)nn1` [rufinamide] (10 µM) displayed a morphology score in test [1] of 0.218. Further, in test [2], the SARS-CoV-2 infection rate was 102% (inactive).

For `Cc1nc[nH]c1CCN` [4-methylhistamine] (10 µM), the morphology score in test [1] was found to be 0.105. Further, the SARS-CoV-2 infection rate in test [2] was 99.5% (inactive).

Take `O=C(NCCCN1CCOCC1)c1ccc(Cl)cc1` [eprobemide] (10 µM): the morphology score in test [1] is -0.0432. Further, the SARS-CoV-2 infection rate in test [2] was 108% (inactive).

With `[Cl][Ti][Cl].c1cc[cH-]c1.c1cc[cH-]c1` [titanocene-dichloride] (10 µM), the morphology score in test [1] came to 0.163. Further, the SARS-CoV-2 infection rate in test [2] was 84% (inactive).

In turn, `CC(C)[C@@H]1C(=O)N(S(C)(=O)=O)[C@@H]2CCN(C(=O)/C=C/CN3CCCCC3)[C@H]21` (10 µM) yielded a morphology score in test [1] of 0.0406. The SARS-CoV-2 infection rate in test [2] is 106% (inactive).

In test [1], `Cc1cc([C@@H](C)Nc2ccccc2C(=O)O)c2nc(N3CCOCC3)cc(=O)n2c1` (10 µM) returned a morphology score of -0.0702. The SARS-CoV-2 infection rate in test [2] was 105% (inactive).

With `Nc1cc(Cl)c(N=C2NCCN2)c(Cl)c1` [apraclonidine] (10 µM), the morphology score in test [1] is -0.0224. Also, the SARS-CoV-2 infection rate in test [2] was 110% (inactive).

The molecule `C/C(=C\c1ccc(C(=O)O)cc1)c1ccc2c(c1)C(C)(C)CCC2(C)C` (10 µM) yielded a morphology score in test [1] of -0.0726. In test [2], the SARS-CoV-2 infection rate is 102% (inactive).

In test [1], `Cc1ccc(CNc2ncnc3ccc(-c4ccc(CO)o4)cc23)o1` (10 µM) showed a morphology score of 0.497. Also, the SARS-CoV-2 infection rate in test [2] was 106% (inactive).

In the case of `CCCC[C@H]1OC(=O)c2ccccc21` [butylphthalide] (10 µM), the morphology score in test [1] was -0.108. Moreover, the SARS-CoV-2 infection rate in test [2] was 102% (inactive).

The molecule `CCCCCCCCCCCCCCOc1ccc(C(=O)O)o1` (0.833333 µM) gave a morphology score in test [1] of 0.208. Besides, in test [2], the SARS-CoV-2 infection rate is 96.5% (inactive).

The molecule `NC(N)=Nc1nc(CSCC/C(N)=N/S(N)(=O)=O)cs1` [Famotidine] (10 µM) showed a morphology score in test [1] of -0.0119. In addition, the SARS-CoV-2 infection rate in test [2] is 106% (inactive).

With `CCCC[C@@H](NC(=O)[C@@H](Cc1cn(C(=O)OC)c2ccccc12)NC(=O)[C@H](CC(C)(C)C)NC(=O)N1[C@H](C)CCC[C@@H]1C)C(=O)O` (10 µM), the morphology score in test [1] was determined as 0.0975. Moreover, the SARS-CoV-2 infection rate in test [2] is 104% (inactive).
